PubChem BioAssay AID1159580 (chemical genetic matrix, 2015)
Several values for one entry are separate records, joined by “and”; a condition that tells them apart may be missing. Identical values can stand only once. Out of some 5,500 compounds screened, about 2,000 (36%) were called active. Another 18% or so got no clear call; they are omitted. No stated cut-off is given here; in the data, active means normalized growth mostly below about 0.91 (no sharp cut-off); inconclusive means no clear call, values can overlap the other calls; inactive means mostly above about 0.92. This is one part of the list.

Test: chemical genetic growth profiling, strain panel (AID 1159580);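 further: tested at 20 µM; growth read once vehicle control cultures reached saturation at 30 °C; 1 = growth at the plate median or of vehicle wells; lower values mean less growth of the strain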
Conditions: S. cerevisiae deletion strains, growth OD

Measured: normalized growth

Nc1ccn(C2O[C@H](CO)[C@@H](O)[C@H]2O)c(=O)n1 (some centres undefined)
inactive: locus YAL021C, strain ccr4, hits give low values 0.985 | locus YAL026C, strain drs2, hits give low values 0.983 | locus YAL030W, strain snc1, hits give low values 0.982 | locus YBL061C, strain skt5, hits give low values 0.996 | locus YBR009C, strain hhf1, hits give low values 0.997 | locus YBR021W, strain FUR4, hits give low values 1.02 | locus YBR023C, strain chs3, hits give low values 1 | locus YBR171W, strain sec66, hits give low values 0.991 | locus YBR229C, strain ROT2, hits give low values 0.997 | locus YBR231C, strain swc5, hits give low values 0.987 | locus YBR279W, strain paf1, hits give low values 0.995 | locus YCL011C, strain gbp2, hits give low values 0.991 | locus YCL016C, strain dcc1, hits give low values 1 | locus YCL029C, strain bik1, hits give low values 1.01 | locus YCL061C, strain MRC1, hits give low values 0.992 | locus YCL069W, strain vba3, hits give low values 0.992 | locus YCR088W, strain abp1, hits give low values 0.985 | locus YDL005C, strain med2, hits give low values 0.983 | locus YDL035C, strain GPR1, hits give low values 1.01 | locus YDL040C, strain nat1, hits give low values 0.987 | locus YDL074C, strain BRE1, hits give low values 1.03 | locus YDL101C, strain DUN1, hits give low values 1.02 | locus YDL185W, strain tfp1, hits give low values 1.03 | locus YDL192W, strain arf1, hits give low values 1.01 | locus YDR001C, strain nth1, hits give low values 0.977 | locus YDR069C, strain doa4, hits give low values 0.992 | locus YDR101C, strain arx1, hits give low values 1.03 | locus YDR137W, strain rgp1, hits give low values 0.982 | locus YDR150W, strain NUM1, hits give low values 0.962 | locus YDR159W, strain sac3, hits give low values 0.982 | locus YDR162C, strain NBP2, hits give low values 1 | locus YDR195W, strain ref2 0.974 | locus YDR297W, strain sur2, hits give low values 0.982 | locus YDR318W, strain mcm21, hits give low values 0.998 | locus YDR334W, strain swr1, hits give low values 0.981 | locus YDR335W, strain msn5, hits give low values 0.982 | locus YDR388W, hits give low values 1 | locus YDR392W, strain spt3, hits give low values 0.995 | locus YDR502C, strain sam2, hits give low values 1.01 | locus YEL003W, strain gim4, hits give low values 0.99 | locus YEL037C, strain rad23, hits give low values 0.991 | locus YEL061C, strain CIN8 (second series), hits give low values 0.983 | locus YEL061C, strain CIN8, hits give low values 1.01 | locus YER015W, strain faa2, hits give low values 1.01 | locus YER016W, strain bim1, hits give low values 0.987 | locus YER110C, hits give low values 1.01 | locus YER111C, strain swi4, hits give low values 0.982 | locus YER155C, strain BEM2 (second series), hits give low values 0.975 | locus YER155C, strain BEM2, hits give low values 1 | locus YER167W, strain BCK2, hits give low values 0.987 | locus YFR010W, strain ubp6, hits give low values 0.972 | locus YGL078C, strain dbp3, hits give low values 1.01 | locus YGL086W, strain mad1, hits give low values 1.03 | locus YGL167C, strain pmr1, hits give low values 0.997 | locus YGL173C, strain kem1, hits give low values 0.995 | locus YGL227W, strain vid30, hits give low values 0.993 | locus YGL240W, strain doc1, hits give low values 1.01 | locus YGL248W, strain PDE1, hits give low values 0.991 | locus YGL253W, strain hxk2, hits give low values 0.996 | locus YGR078C, strain PAC10, hits give low values 1.02 | locus YGR135W, strain pre9, hits give low values 1 | locus YGR252W, strain gcn5, hits give low values 0.993 | locus YHR013C, strain ard1, hits give low values 1.01 | locus YHR027C, strain rpn1, hits give low values 0.989 | locus YHR030C, strain SLT2, hits give low values 1.01 and 1 | locus YHR079C, strain IRE1 (second series), hits give low values 1 | locus YHR079C, strain IRE1, hits give low values 0.995 | locus YHR094C, strain hxt1, hits give low values 1.01 | locus YHR129C, strain ARP1, hits give low values 1.01 | locus YHR142W, strain chs7, hits give low values 0.999 | locus YHR200W, strain rpn10, hits give low values 1.02 | locus YIL066C, strain RNR3, hits give low values 0.995 | locus YIL073C, strain SPO22, hits give low values 1.02 | locus YIL125W, strain kgd1, hits give low values 1.01 | locus YIR030C, strain dcg1, hits give low values 1.01 | locus YJL092W, strain hpr5, hits give low values 0.988 | locus YJL095W, strain BCK1 (second series), hits give low values 0.995 | locus YJL095W, strain BCK1, hits give low values 1.06 and 1 | locus YJL115W, strain asf1, hits give low values 0.975 | locus YJL129C, strain trk1, hits give low values 0.995 | locus YJL134W, strain LCB3, hits give low values 0.999 | locus YJL154C, strain vps35, hits give low values 0.978 | locus YJL164C, strain tpk1, hits give low values 1 | locus YJL166W, strain qcr8, hits give low values 0.999 | locus YJL168C, strain set2, hits give low values 0.999 | locus YJL187C, strain SWE1 (second series), hits give low values 1.04 | locus YJL187C, strain SWE1, hits give low values 0.987 | locus YJR043C, strain POL32, hits give low values 1 | locus YJR066W, strain TOR1, hits give low values 0.909
